Some test systems named below: NCI-H23 lung; NCI-H226 lung; NCI-H322M lung; HOP-62 NSCLC; NCI-H460 lung; HOP-92 NSCLC; NCI-H522 lung; A549/ATCC NSCLC; 786-0 renal; COLO 205 colon.
Holding throughout (test): NCI-60 one-dose screen, 48 h (100 = growth as untreated, 0 = no growth, -100 = all killed)
Settings in all cases: 10 µM unless noted

Compounds without any hit were thinned out: in the full panel of roughly 83,000, 20% have a hit.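 Results are percent growth after 48 hours of single-concentration exposure. 100 means growth as in untreated cells, lower positive values show inhibition; negative values down to -100 show cell death.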 A number with no mark means an inactive call. Activity calls are given as the source filed them. Rule for the calls: active = growth percent below 10; inactive = the rest.

Turning to `COc1ccc2c(c1)c(-c1nc(-c3c[nH]c4ncccc34)cs1)cn2CCCN1CCCCC1`, the growth in the test with NCI-H23 lung is 73.1%; with NCI-H226 lung, 70.8%; in the test on NCI-H322M lung it was 56.4%; in the test with HOP-62 NSCLC it was 37.4%; in the test on NCI-H460 lung it was 5.78% (active); with HOP-92 NSCLC, 24.9%. Also, the growth in the test on NCI-H522 lung is 67.6%; in the test with A549/ATCC NSCLC, 41.3%; in the test with 786-0 renal, -75.1% (active); in the test on COLO 205 colon, -74.9% (active).
On to `COc1cc(-c2cc3ncccc3c3nc(OCCN(C)C)c4cccnc4c23)cc(OC)c1OC`, for which the growth in the test with NCI-H23 lung was 13.4%; in the test with NCI-H226 lung it was -5.43% (active); in the test with NCI-H322M lung, 17.9%; with HOP-62 NSCLC, -45.6% (active); in the test on NCI-H460 lung, -50.8% (active); in the test on HOP-92 NSCLC, -8.69% (active). Moreover, the growth is 7.46% (active) in the test on NCI-H522 lung, -37.7% (active) in the test with A549/ATCC NSCLC, -88.5% (active) in the test on 786-0 renal and 3.65% (active) in the test with COLO 205 colon.
On to `c1ccc2c(-c3nc(-c4c[nH]c5ncccc45)cs3)c[nH]c2c1`, for which the growth in the test on NCI-H23 lung is 97.5%; in the test on NCI-H226 lung it was 97.9%; with NCI-H322M lung, 91.1%; in the test on HOP-62 NSCLC, 83.2%; in the test on NCI-H460 lung it was 115%; in the test with HOP-92 NSCLC, 65.7%. Besides, the growth with NCI-H522 lung was 85.2%; in the test with A549/ATCC NSCLC, 100%; in the test on 786-0 renal it was 93.4%; with COLO 205 colon, 66.3%.
Take `COc1cnc2c(c1)C(=O)c1c-2n(CCCNC2=NCCS2)c(=O)c2cc([N+](=O)[O-])ccc12`: the growth was -47.1% (active) in the test on NCI-H23 lung; 8.43% (active) with NCI-H226 lung; -19.6% (active) in the test with NCI-H322M lung; -59.6% (active) in the test with HOP-62 NSCLC; -81.9% (active) in the test on NCI-H460 lung; 24.9% with HOP-92 NSCLC. Besides, the growth with NCI-H522 lung is 22.8%; in the test with A549/ATCC NSCLC it was -77.2% (active); with 786-0 renal, -93% (active); in the test on COLO 205 colon, -67.1% (active).
Turning to `COc1ccc2nc(-c3c(-c4ccccc4)nc4ncccn34)[nH]c2c1`, the growth was 105% in the test with NCI-H23 lung; 106% in the test on NCI-H226 lung; 105% in the test on NCI-H322M lung; 108% in the test with HOP-62 NSCLC; 106% in the test on NCI-H460 lung; 111% in the test on HOP-92 NSCLC. Moreover, the growth with NCI-H522 lung was 88.7%; in the test on A549/ATCC NSCLC, 97.8%; in the test with 786-0 renal, 103%; in the test with COLO 205 colon, 108%.
For the compound `COc1cc(NC(C)CN(CC(C)C)C(C)C)c2ncccc2c1` (stereo not given), the growth in the test with NCI-H23 lung was 83.7%; in the test with NCI-H226 lung it was 89.7%; in the test with NCI-H322M lung, 100%; in the test with HOP-62 NSCLC, 109%; in the test on NCI-H460 lung, 106%; with HOP-92 NSCLC, 74.4%. The growth in the test with NCI-H522 lung is 101%; in the test on A549/ATCC NSCLC it was 105%; in the test on 786-0 renal it was 111%; with COLO 205 colon, 96.9%.
Regarding `COc1cc(-c2cc(-c3nc4ccc(F)cc4[nH]3)[nH]n2)cc(OC)c1OC`, the growth was 15.8% in the test on NCI-H23 lung; -11.1% (active) with NCI-H226 lung; 48.7% in the test on NCI-H322M lung; 8.23% (active) in the test with HOP-62 NSCLC; 33.5% in the test with NCI-H460 lung; 25.8% in the test with HOP-92 NSCLC. Moreover, the growth is 9.45% (active) in the test on NCI-H522 lung, 29% in the test with A549/ATCC NSCLC, 53.7% in the test with 786-0 renal and 20.9% in the test on COLO 205 colon.
Consider `C=C(C)[C@@H]1CC[C@]2(C(=O)N3CCN(C)CC3)CC[C@]3(C)[C@H](CC[C@@H]4[C@@]5(C)C/C(=C/c6ccc(C(F)(F)F)cc6)C(=O)C(C)(C)[C@@H]5CC[C@]43C)[C@@H]12`, for which the growth in the test on NCI-H23 lung was 99.2%; with NCI-H226 lung it was 101%; in the test on NCI-H322M lung, 96.5%; with HOP-62 NSCLC it was 96.6%; in the test with NCI-H460 lung, 97.9%; with HOP-92 NSCLC, 78.1%. Also, the growth was 94.4% with NCI-H522 lung, 92.6% in the test on A549/ATCC NSCLC, 90.3% with 786-0 renal and 105% with COLO 205 colon.
Regarding `COc1ccc(C2c3ccccc3NC(=O)N2C2CCN(C)CC2)c(OC)c1` (stereo not given), the growth is 100% in the test with NCI-H23 lung; 94.1% with NCI-H226 lung; 95.9% in the test with NCI-H322M lung; 101% with HOP-62 NSCLC; 101% in the test with NCI-H460 lung; 79.9% in the test on HOP-92 NSCLC. The growth with NCI-H522 lung was 89.5%; in the test on A549/ATCC NSCLC, 103%; with 786-0 renal it was 102%; in the test with COLO 205 colon, 106%.
With `Cn1nc(-c2ccccc2)c2c(-c3ccccc3)onc2c1=O`, the growth is 48% in the test on NCI-H23 lung; 62.1% with NCI-H226 lung; 55.4% in the test on NCI-H322M lung; 31% in the test with HOP-62 NSCLC; 28.3% in the test on NCI-H460 lung; 43.9% with HOP-92 NSCLC. Besides, the growth is 10.6% in the test with NCI-H522 lung, 35.4% with A549/ATCC NSCLC, 49.7% in the test on 786-0 renal and 15.2% in the test with COLO 205 colon.
Take `CC(=O)c1c(C)[nH]c(-c2nc3ccc(N4CCN(C)CC4)cc3[nH]2)c1-c1ccc(OCC2CCOCC2)cc1`: the growth in the test on NCI-H23 lung is 36.6%; with NCI-H226 lung it was 44.4%; in the test with NCI-H322M lung, 41.1%; in the test with HOP-62 NSCLC, 24.7%; in the test on NCI-H460 lung it was 49.6%; in the test with HOP-92 NSCLC, 37%. Further, the growth with NCI-H522 lung is 37.6%; in the test on A549/ATCC NSCLC, 33.2%; in the test with 786-0 renal, 35.6%; in the test on COLO 205 colon it was 3.57% (active).
With `COc1cccc(-c2nn(-c3ccccc3)cc2-c2ccnc(NCCCNS(=O)(=O)c3ccc(Br)cc3)c2)c1`, the growth in the test on NCI-H23 lung is 52.9%; in the test with NCI-H226 lung it was 51.9%; with NCI-H322M lung, 74.4%; in the test on HOP-62 NSCLC, 81%; in the test with NCI-H460 lung, 44.3%; in the test with HOP-92 NSCLC it was 34.6%. Besides, the growth was 54.4% in the test on NCI-H522 lung, 47.7% in the test on A549/ATCC NSCLC, 46.4% with 786-0 renal and 20.8% in the test with COLO 205 colon.
For the compound `CC1(C)C(=O)CC[C@]2(C)[C@H]3C(=O)C=C4[C@@H]5C[C@@](C)(C(=O)NCCNCCN)CC[C@]5(C)CC[C@@]4(C)[C@]3(C)CC[C@@H]12`, the growth with NCI-H23 lung was 98.4%; with NCI-H226 lung it was 96.8%; with NCI-H322M lung, 108%; in the test on HOP-62 NSCLC, 94.1%; in the test with NCI-H460 lung, 99.2%; with HOP-92 NSCLC it was 66.2%. Moreover, the growth is 111% in the test on NCI-H522 lung, 97.6% in the test on A549/ATCC NSCLC, 99.9% in the test with 786-0 renal and 108% in the test on COLO 205 colon.

The values are drawn from PubChem BioAssay (NCI).
